Source: the supplement of paper PMC6763611

System: Plasmodium falciparum NF54
Assay: growth inhibition relative to untreated control; higher = more inhibition
Settings: 72 h
Method in brief: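 Ring-stage P. falciparum NF54 parasites at 1% hematocrit and 1% parasitemia were dispensed at 100 μL/well into dark 96-well half-area plates and given a single dose of test compound at 5 μM or 1 μM for 72 h at 37 °C. Incubation took place in minimal RPMI, either alone or supplemented with the chorismate end-products folate (2.2 μM), pABA (7.3 μM), pHBA (7.3 μM), tyrosine (111 μM), phenylalanine (90 μM) and tryptophan. Growth inhibition was determined with SYBR Green relative to untreated wells, using uninfected erythrocytes for background.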

[1] = 1 µM, MM + chorismate end-products (CM screening medium)
[2] = 5 µM, MM + chorismate end-products (CM screening medium)

Compound | growth inhibition [1] [%] | growth inhibition (1 µM, minimal medium (MM)) [%] | growth inhibition [2] [%] | growth inhibition (5 µM, minimal medium (MM)) [%]
CC[C@@H](CO)NCCN[C@@H](CC)CO | 12.3 | 28.8 | 0.997 | 3.8
FC(F)(F)c1cc(NCCc2ccccc2)nc(-c2ccccn2)n1 | 37.2 | 0.647 | 0.0785 | < 0
CC(C(=O)N1CCCC1)N1CCN(S(=O)(=O)c2ccc(C(C)(C)C)cc2)CC1 (configuration not stated) | 37.6 | 71 | 67.3 | 33.4
